Vaccinia Venus = inhibitors of vaccinia virus (Venus reporter). AID 720580. Vaccinia virus Venus reporter expression, fluorescence. Potency, µM (doses to about 36.5 µM), without a hit: at the highest dose activity change, negative = inhibition, usual class: inhibitors. 330,000 compounds, 0.46% hits; calls by dose curve; tested in A549 cells; further: potency means the concentration at half of the fitted maximal effect; nearly all actives have a fitted effect of over 30% in size
HCV inhibitor = inhibitors of hepatitis C virus infection | 340,000 compounds, 3.4% hits | Huh7.5.1 HCVcc-Cre infection, luciferase reporter, 44 h | Potency, µM (top dose mostly 41.8 µM), without a hit: top-dose activity change, negative = inhibition, actives largely listed as inhibitors; further: potency means the concentration at half of the fitted maximal effect
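Whole-lifecycle infectious HCVcc-Cre system; cells 1,000/well, compound then virus (~0.5 moi) added 4 h after plating, 44 h culture. Luciferase read 15 sec following 15 min substrate incubation, room temp.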
VACV mCherry inh = vaccinia inhibition (mCherry reporter). Vaccinia virus mCherry reporter infection, fluorescence. Potency, µM (doses to about 36.5 µM), without a hit: at the highest dose activity change, negative = inhibition, most hits filed as inhibitors. 310,000 compounds, 0.63% hits. AID 720579; calls by dose curve; tested in A549 cells; further: potency means the concentration at half of the fitted maximal effect; nearly all actives have a fitted effect of over 35% in size
HCMV antiviral = inhibitors of human cytomegalovirus; 410,000 compounds, 4.5% hits; activity change, negative = inhibition, % at 57.5 µM; HFF cells, HCMV-luciferase reporter, 72 h; stronger effect = lower value; in the data active means activity change below about -60%; inconclusive means no clear call, values can overlap the other calls; inactive means above about -39%
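Two-dose cell screen: HFF monolayers treated with compounds and infected with luciferase-expressing HCMV at 1 PFU/cell, 72 h at 37C, then lysed for luciferase measurement.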
Giardia FBPA inh = Giardia lamblia aldolase inhibition | 290,000 compounds, 0.71% hits | A8B2U2 | purified Giardia FBPA | Potency, µM (series often up to 59.6 µM), for the others: at the top dose activity, negative = inhibition, usual class: inhibitors; further: potency means the concentration at half of the fitted maximal effect; nearly all actives have a fitted effect of over 55% in size
Target sequence (A8B2U2 whole entry, looked up): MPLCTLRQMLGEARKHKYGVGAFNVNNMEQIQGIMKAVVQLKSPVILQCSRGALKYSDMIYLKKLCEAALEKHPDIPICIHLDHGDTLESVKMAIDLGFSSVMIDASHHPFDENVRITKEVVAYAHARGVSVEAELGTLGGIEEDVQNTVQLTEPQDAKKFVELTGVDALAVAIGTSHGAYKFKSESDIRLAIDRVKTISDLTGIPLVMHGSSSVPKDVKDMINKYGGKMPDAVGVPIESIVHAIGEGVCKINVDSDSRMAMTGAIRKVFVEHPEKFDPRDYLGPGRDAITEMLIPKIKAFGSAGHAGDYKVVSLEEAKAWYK
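40 nM FBPA preincubated 10 min at RT with compound (up to 57.5 uM final), then substrate plus GAPDH/TPI/NAD/arsenate coupling and diaphorase/resazurin added. Fluorescence read after 20 min at RT, 525/598 nm.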
FMDV inh = antivirals against foot and mouth disease virus | FMDV antiviral cell-based qHTS | Potency, µM (top dose mostly 57.9 µM), without a hit: at the top dose activity change, negative = inhibition, most hits filed as inhibitors | 410,000 compounds, 1.2% hits | AID 1159524; calls by dose curve; tested in HEK293T cells; further: read-out not given here; potency means the concentration at half of the fitted maximal effect; nearly all actives have a fitted effect of over 45% in size
The depositor's hits bear a star; i = inactive; ? = inconclusive; . = not tested or not shown; + = active, no number; [ ] = remark or other dose. Compounds with a hit are over-represented: about 7.5% of the library has one in this group of screens. Unless noted, the call rests on the fitted dose curve; in most records, active means well fitted curve in the direction sought with a large enough effect; inconclusive means small, poorly fitted or top-dose-only effect, or another doubt; inactive means no such curve, though single readings can be large; an effect the other way counts as inactive or inconclusive. On the % scale 0 is the no-effect control and ±100 the full control effect.

SMILES	Vaccinia Venus	HCV inhibitor	VACV mCherry inh	HCMV antiviral	Giardia FBPA inh	FMDV inh
CC(C)Oc1ccc(-c2nc(-c3cccnc3)no2)cc1	-11.9%	.	37.7%	.	.	.
O=c1c([N+](=O)[O-])c(N2CCCC2)c2ccccc2n1-c1ccccc1	-3.1%	1.2%	-20.4%	5.2	1.2%	3.5%
O=C(O)c1ccc(/C=C2\COc3ccccc3C2=O)cc1	-3.8%	-4.6%	-15.8%	33.5	2.2%	22.4µM*
Cc1c(C(=O)NCc2cccc(C(F)(F)F)c2)sc(=O)n1Cc1ccccc1F	8.4%	.	9.2%	-22.8	.	-17.1%
O=C(Cc1csc(NC(=O)Nc2ccc(Cl)cc2)n1)NC1CCCC1	-25.9%	7.08µM*	?	?	.	-9.5%
Cc1cccn2c(CNC3CCCc4ccccc43)c(C(=O)N3CCCCC3)nc12 (stereo not given)	-5.2%	-4.9%	-27.1%	-7.5	0.9%	-17.5%
CN(C)CCCNC(=O)C[C@H]1C[C@H](C(=O)N2CCCCC2)[C@@]2(C)c3[nH]c4ccc(Cl)cc4c3CCN2C1=O	-7.2%	-2.9%	-4.1%	-8.7	.	-13.4%
CC(C)C(N)C(=O)O (stereo not given)	-16.2%	.	i	.	.	-10.2%
O=C(NCCCN1CCCCC1)c1ccc2c(=O)n(CCc3ccccc3)c(=O)[nH]c2c1	-6.6%	6.31µM*	-11.2%	-2.1	6.8%	8.0%
O=C(NNC(=S)Nc1ccc(Cl)cc1)c1ccccc1OC(F)F	?	?	12.6µM*	?	?	-15.0%
Cn1c(=O)n(Cc2ccccc2Br)c2ccccc21	-20.9%	-12.5%	-28.1%	-61.8*	5.3%	-15.1%
COc1ccc(N2C(=O)CC(Sc3ncn[nH]3)C2=O)c(OC)c1 (stereo not given)	-11.8%	15.8µM*	-14.9%	-98.2*	?	4.6%
NC(=O)CC(NC(=O)c1ccccc1)c1ccc(N2CCC(Cc3ccccc3)CC2)c([N+](=O)[O-])c1 (stereo not given)	?	?	-22.3%	-67.2*	-4.1%	?
Cc1n[nH]c(C)c1CCNC(=O)C1CCC(=O)N(Cc2ccccc2F)C1 (stereo not given)	-6.6%	27.0%	-11.0%	14.1	.	-6.1%
CCOC(=O)c1ccc(NC(=O)c2ccc(CN3CCOCC3)cc2)cc1	?	?	?	?	5.2%	25.1µM*
COc1ccc(CCNC(=O)c2ccc3nc(-c4ccco4)c(-c4ccco4)nc3c2)cc1OC	.	2.82µM*	.	.	?	15.8µM*
NS(=O)(=O)c1ccc(Nc2nc(-c3ccc4ccccc4c3)cs2)cc1	.	?	.	-32.2	-3.3%	?
O=C(c1ccc2c(c1)ncn2C1CCCCCC1)N1CCC2(CC1)OCCO2	?	-10.0%	.	-16.8	0.1%	22.9%
O=C(COc1ccccc1)Nc1nc(-c2ccc(S(=O)(=O)N3CCOCC3)cc2)cs1	-22.8%	?	-7.0%	-38.0	0.0%	14.1µM*
O=C(c1ccco1)N1CCN(c2ncnc3c2[nH]c2ccc(Br)cc23)CC1	-26.5%	11.2µM*	.	?	-4.3%	?
COc1ccc(N2C(=O)c3ccccc3NC2c2ccc(OC)c(COc3ccc(NC(C)=O)cc3)c2)cc1 (stereo not given)	-12.1%	.	?	.	.	.
Cc1ccc(Nc2nc(-c3sc(C)nc3C)cs2)cc1	.	5.62µM*	.	?	4.7%	8.9%
COc1cccc(NC(=O)CSC2=Nc3ccccc3C3=NC(CC(=O)NCCc4ccccc4)C(=O)N23)c1 (stereo not given)	-1.5%	.	-3.0%	18.9	.	0.0%
CC(C)=CCCC1(C)C=Cc2c(O)c3c(c(CC=C(C)C)c2O1)OC12C(=CC4CC1C(C)(C)OC2(C/C=C(/C)C(=O)O)C4O)C3=O (stereo not given)	11.2µM*	.	12.6µM*	.	-6.9%	10µM*
COc1ccc(N/C(N)=N/c2nc(C)cc(C)n2)c(OC)c1	-14.1%	?	-19.3%	-66.6*	0.5%	?
SMILES	Vaccinia Venus	HCV inhibitor	VACV mCherry inh	HCMV antiviral	Giardia FBPA inh	FMDV inh
Cc1ccc2nc(CN3CCN(C(=O)Nc4ccc(F)cc4)CC3)oc2c1	-11.6%	.	-17.1%	-15.6	.	-21.7%
COc1ccc(/C=C/C(=O)c2ccc([N+](=O)[O-])o2)cc1OC	?	5.62µM*	?	-103.6*	.	35.5µM*
CC(C)Oc1ccc(C(=O)NCC(c2ccc(N(C)C)cc2)N2CCc3ccccc32)cc1 (stereo not given)	-9.7%	.	5.1%	?	.	-1.9%
COc1ccc(CN2CCN(CCSc3ccc(C)cc3)CC2)c(OC)c1OC	.	14.1µM*	.	26.1	?	?
CN(NC(=O)c1cccc(Cl)c1)c1nc(-c2ccccc2)nnc1C(F)(F)F	-16.7%	-27.4%	.	-4.9	5.7%	?
O=C(NCc1cccs1)c1ccc2sc(C3=C[C@@H](O)[C@@H](O)[C@@H](CO)O3)nc2c1	16.3%	.	i	15.1	.	0.7%
CCn1cnc2scc(-c3ccccc3)c2c1=O	.	?	.	1.9	-3.5%	-4.6%
O=C(CSc1nc(C2CC2)nc2ccccc12)Nc1ccccc1Cl	-6.4%	7.7%	i	4.0	.	?
O=C(NCC(c1ccco1)N1CCN(c2ccccc2F)CC1)c1cccs1 (stereo not given)	-10.6%	0.8%[8.37 µM]	-4.7%	.	.	-4.6%
Cc1cc(C)nc(N/N=C/C2=C(N3CCOCC3)C(=C/c3ccccc3)/CC2)n1	-7.9%	?	i	?	23.3%	28.2µM*
C=Cc1c(C)/c2[n-]/c1=C\c1[n-]c(c(CC)c1C)/C=c1\[n-]c3c(c1C)C(=O)C(C(=O)[O-])C=3c1[n-]c(c(C)c1CCC(=O)[O-])\C=2.[Cu].[Na+].[Na+] (stereo not given)	.	.	.	.	14.1µM*	.
CCOc1ccc(-c2n[nH]c(C)c2Oc2ccc(OC)cc2)c(O)c1	-24.4%	11.2µM*	-11.0%[1.46 µM]	-17.7	?	3.5%
Cc1cc(NC(=O)CSc2nc(C3CCCCC3)nc3ccccc23)no1	?	-8.9%	.	-76.3*	3.2%	?
Cc1cc2cc3c(cc2nc1SCC(=O)N1CCCC1)OCCO3	-12.0%	-27.5%	i	-60.6*	19.8%	3.5%
FC(F)(F)c1cccc(-c2nc3nc(Cl)c(Cl)nc3[nH]2)c1	?	11.2µM*	?	.	?	-23.0%
COCCN1C(=O)c2ccccc2C(C(=O)N2CCN(c3ccccc3)CC2)C1c1ccc(F)cc1 (stereo not given)	.	6.9%	.	1.9	-0.7%	-5.6%
COc1ccccc1/C=C/C(=O)c1ccc(Cl)cc1	.	?	.	14.3	-7.7%	-30.0%
CC(C)[C@H](NC(=O)[C@H]1N2C(=O)c3ccccc3C2SC1(C)C)C(=O)NCc1ccco1 (stereo not given in full)	.	2.4%	.	+	.	3.1%
COc1ccc2oc(C(=O)OCC(=O)/C(C#N)=C(\C)N)c(C)c2c1	.	?	.	4.2	5.1%	34.9%

Screening results from PubChem.
